High-throughput results: PubChem, National Center for Advancing Translational Sciences (NCATS)
Most compounds without a hit are left out; they make up all but 12% or so of the library.
HP1b binding inh: blocks HP1-beta chromodomain binding to methylated histone tails | Potency, µM (highest dose often 114 µM), usual class: inhibitors | AlphaScreen HP1-beta / biotin-H3K9me3 peptide binding | hit rate 0.56% among 390,000; note: nearly all actives have a fitted effect of over 70% in size
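Compound inhibition of the preformed complex between 50 nM HP1-beta and 50 nM biotinylated H3K9me3 peptide was read by AlphaScreen. Buffer was PBS pH 7.4 with 0.01% Tween-20. Incubations ran 30 min at room temperature, with 10 ug/mL donor/acceptor beads.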
G9a inh: blocks human histone lysine methyltransferase G9a; G9a H3K9 monomethylation, AlphaScreen, 2 h; hit rate 8.8% among 350,000; Potency, µM (series often up to 102 µM), hits mostly inhibitors; AID 504332; note: nearly all actives have a fitted effect of over 75% in size
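Using a bead-based AlphaScreen, monomethylated H3K9 product from 2 h room-temperature reactions (G9a 20 nM, peptide 500 nM, SAM 20 uM) was detected with 0.5 ug/mL rabbit anti-H3K9me1 antibody.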
BAZ2B block: inhibitors of human BAZ2B bromodomain; Q9UIF8; AlphaScreen BAZ2B-H3K14Ac peptide displacement; Potency, µM (titrated, usually from 114 µM), actives largely listed as inhibitors; AID 504333; hit rate 4.4% among 360,000; note: nearly all actives have a fitted effect of over 60% in size
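Protein-peptide AlphaScreen: BAZ2B 50 nM, b-H3K14Ac 50 nM, 1x PBS pH 7.4 + 0.01% Tween-20. Preincubation 30 min RT; cpd 30 min RT (top 110 uM); beads 20 min RT, light-protected.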
PLK1 PBD block: inhibitors of human PLK1 polo-box domain binding | Plk1 PBD binding of FITC phosphopeptide, fluorescence polarization | Potency, µM, usual class: inhibitors | hit rate 2.8% among 360,000 | AID 720504 | P53350; note: series mostly up to about 57 µM; nearly all actives have a fitted effect of over 65% in size
PI5P4Ka inh: PI5P4K alpha (human) kinase inhibition | P48426 | PI5P4Kalpha enzyme, ADP-Glo luminescence, 60 min; hits give low values | max response, % | hit rate 1.2% among 330,000 | AID 652105; active = max response of -50% or lower; inconclusive = between -30% and -50%; inactive = -30% or higher; note: value at the top dose of about 77 µM
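Enzyme plus substrate dispensed, test compounds pinned in, then ATP (5 microM final) added. After 60 min at RT, ADP-Glo reagent 1 for 45 min and reagent 2 for 30 min preceded luminescence imaging.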
JMJD2A Tudor inh: inhibitors of human JMJD2A Tudor domain. Potency, µM (series often up to 114 µM), actives largely listed as inhibitors. AID 504339. AlphaScreen JMJD2A-Tudor / H3K4me3 peptide binding. O75164. hit rate 4.4% among 390,000; note: nearly all actives have a fitted effect of over 50% in size
Target sequence (O75164 whole entry, looked up, the tested form may be a part): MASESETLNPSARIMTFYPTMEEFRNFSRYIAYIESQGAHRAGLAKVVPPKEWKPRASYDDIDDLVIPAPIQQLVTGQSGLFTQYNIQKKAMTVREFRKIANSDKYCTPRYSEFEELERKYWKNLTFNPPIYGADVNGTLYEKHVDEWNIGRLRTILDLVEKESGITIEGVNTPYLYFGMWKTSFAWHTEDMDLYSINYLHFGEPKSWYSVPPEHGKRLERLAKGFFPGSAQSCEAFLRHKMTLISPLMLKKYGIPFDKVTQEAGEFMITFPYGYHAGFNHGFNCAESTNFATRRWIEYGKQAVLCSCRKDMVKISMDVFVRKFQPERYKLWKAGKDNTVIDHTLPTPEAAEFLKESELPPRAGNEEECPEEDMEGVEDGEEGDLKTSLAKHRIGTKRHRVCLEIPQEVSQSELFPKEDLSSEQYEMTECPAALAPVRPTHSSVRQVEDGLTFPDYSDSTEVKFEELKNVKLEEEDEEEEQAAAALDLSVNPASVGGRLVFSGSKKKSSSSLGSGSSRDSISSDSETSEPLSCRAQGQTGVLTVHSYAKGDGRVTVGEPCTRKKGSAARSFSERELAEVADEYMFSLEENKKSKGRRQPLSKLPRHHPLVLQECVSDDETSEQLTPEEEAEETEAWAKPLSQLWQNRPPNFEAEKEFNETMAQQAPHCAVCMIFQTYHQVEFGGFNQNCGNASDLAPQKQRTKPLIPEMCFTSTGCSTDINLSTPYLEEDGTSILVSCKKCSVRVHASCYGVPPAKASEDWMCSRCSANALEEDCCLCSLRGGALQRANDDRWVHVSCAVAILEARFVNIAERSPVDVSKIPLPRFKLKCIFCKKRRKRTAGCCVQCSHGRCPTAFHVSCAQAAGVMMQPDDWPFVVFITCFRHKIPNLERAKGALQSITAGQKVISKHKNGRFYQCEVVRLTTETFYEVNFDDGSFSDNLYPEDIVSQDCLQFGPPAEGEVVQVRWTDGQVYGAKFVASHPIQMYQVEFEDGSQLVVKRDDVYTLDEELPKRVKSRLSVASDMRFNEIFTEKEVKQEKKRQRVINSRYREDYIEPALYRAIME
Numbers stand for hits; . = inactive; ? = inconclusive; / = no result given; ! = a repeat was not active; [ ] = dose if it differs, or a comment. Unless noted, calls come from the whole dose curve; as a rule, active = well fitted curve in the direction sought with a large enough effect; inconclusive = small, poorly fitted or top-dose-only effect, or another doubt; inactive = no such curve, though single readings can be large; an effect the other way counts as inactive or inconclusive.

SMILES | HP1b binding inh | G9a inh | BAZ2B block | PLK1 PBD block | PI5P4Ka inh | JMJD2A Tudor inh
CC(C)(C)OC(=O)N1CCC(NC(=O)c2nc[nH]c2C(=O)N2CCc3ccccc3C2)CC1 | . | .[0.501 µM] | 56µM | . | . | .
Cc1ccccc1S(=O)(=O)Cc1ccc(C(=O)NC2CC2)o1 | . | . | . | . | . | 50.1µM
COc1ccc2c(c1)-c1nc(NC(=O)c3ccco3)sc1CC2 | . | 25.1µM | . | ? | . | .
NNC(=S)Nc1ccc(S(=O)(=O)N2CCOCC2)cc1 | . | / | . | ? | ? | ?
CC12CCC=CC1C(c1ccc(F)c(/C=C/c3ccccc3)c1)N(Cc1ccccc1)C2=O (centres undefined) | . | / | / | / | / | .
Cc1n[nH]c(=O)c2c(NC(=O)CSc3nc4ccccc4c(=O)n3-c3ccc(OC(F)F)cc3)oc(C)c12 | . | .[0.501 µM] | . | . | . | .
O=C(Nc1ccnn1C1CCN(C(=O)c2cnsn2)CC1)c1cccc(F)c1 | . | / | . | . | . | .
CCC1Nc2ncnc(N3CCOCC3)c2N(Cc2ccccc2)C1=O (centres undefined) | . | .[2.33 µM] | . | . | . | .
O=C(CCC(=O)c1ccc(-c2ccccc2)cc1)Nc1cccnc1 | . | 50.1µM | . | . | . | .
Cc1ccc(OCCN2CCC2(C)C(=O)NCc2ccc(C(F)(F)F)cc2)cc1 (centres undefined) | / | / | / | . | . | /
CC(C)C[C@@H](CNCC(=O)[C@H](CC(=O)O)NC(=O)c1[nH]cnc1C(=O)N[C@H](CN)CC(C)C)NC(=O)c1nc[nH]c1C(=O)N[C@@H](Cc1ccccc1)C(=O)O | . | / | / | ? | . | 50µM
Cc1nn(-c2ccccc2)c(C)c1/C=N/N1CCN(Cc2ccccc2)CC1 | / | 16.8µM | / | / | / | /
CSc1nsc(SC)c1NC(=O)N1CCCCC1 | . | 44.7µM | . | . | . | .
CCNc1ncc2ncc(=O)n(Cc3ccc(F)cc3)c2n1 | / | .[0.501 µM] | / | / | / | /
CCOc1cc(N2CCOCC2)c(OCC)cc1NS(=O)(=O)c1cc(NC(C)=O)ccc1OC | . | 45µM | 71µM | . | . | .
Cc1ccccc1NNC(N)=S | . | 11µM | . | . | . | .
COc1ccc(CCN(C)C(=O)C2CCCN(C3CCN(Cc4ccccc4)CC3)C2)cc1OC (centres undefined) | 22.4µM | 31.6µM | 35.5µM | . | . | 7.94µM
Brc1cccc(CN2CCN(c3ncccn3)CC2)c1 | ? | 10µM | ? | . | . | 20µM
CC(C)c1ccc(N(CC(=O)O)S(=O)(=O)c2cccnc2)cc1 | . | . | . | 27µM | . | 89µM
Cc1ccc(NC(=O)CSc2nnc([C@H](C)NC(=O)OC(C)(C)C)o2)c(C)c1 | . | .[12.7 µM] | . | . | . | .
Cc1ccc(S(=O)(=O)N2CCOCC2)cc1NC(=O)COC(=O)c1ccc(Br)o1 | . | / | / | . | . | .
Cc1ccc(C)c(Nc2c([N+](=O)[O-])cc(C(=O)N3CC(=O)Nc4ccccc43)cc2[N+](=O)[O-])c1 | ? | 18µM | 25µM | . | . | ?
CCn1cnc2cc(NS(=O)(=O)c3ccc(C)cc3)ccc21 | . | . | . | . | / | .
Cc1ccc(/C=N\NC(=O)Cn2nnc3ccccc32)o1 | . | 89.1µM | . | . | . | .
COc1ccc(C(CCNCc2ccc(N(C)C)cc2)C(C)C)cc1 (centres undefined) | ? | 32µM | 25µM | . | . | 32µM
SMILES | HP1b binding inh | G9a inh | BAZ2B block | PLK1 PBD block | PI5P4Ka inh | JMJD2A Tudor inh
CCC(=O)c1ccc(OCC(=O)OCC(=O)N(C)CC(=O)Nc2ccc(F)cc2)cc1 | . | .[0.501 µM] | . | . | . | .
COc1ccc(-c2c(C3C4C=CCCC4(C)C(=O)N3Cc3ccccc3)ccc3ccccc23)cc1 (centres undefined) | . | / | / | / | / | .
COCCn1nnnc1C(c1cc2cc(C)ccc2[nH]c1=O)N1CCCCCC1 (centres undefined) | . | 4.5µM | . | . | / | .
O=C(/C=C/c1ccccc1)NNC(=O)c1cccc(Cl)c1 | . | .[0.501 µM] | . | . | / | .
COc1ccc(NC(=O)CSc2nncc3ccccc23)cc1 | . | . | . | . | . | .
O=C(NCc1cccc(Cl)c1)NCc1noc2ccccc12 | . | . | . | / | / | .
S=c1[nH]nc(Cc2cccs2)n1-c1cccc2ccccc12 | . | 1.8µM | . | . | . | 40µM
COc1ccc(NC(=O)c2ccc(=O)[nH]c2)cc1S(=O)(=O)N1CCCCC1 | / | . | . | / | / | /
O=C(COc1ccccc1C(=O)N/N=C\c1ccc(O)c(O)c1)N/N=C/c1ccc(O)c(O)c1 | 7.9µM | ? | 1.6µM | . | -73 | 2.2µM
COc1ccc(OCC(=O)Nc2ccc3c(c2)nc(CCN2CCCC2)n3C)cc1 | . | . | . | . | . | .
CCCc1cc(CNC(=O)C2CCC(=O)N(Cc3ccccc3OC)C2)on1 (centres undefined) | . | ? | . | . | . | .
CN1CCN(c2ccc(NC(=S)NC(=O)/C=C/c3ccco3)cc2)CC1 | . | 45µM | ? | . | . | ?
COc1ccc(CN2C(=O)COc3ccccc3C2c2nc3ccccc3[nH]2)cc1 (centres undefined) | / | / | / | . | . | /
O=C(O)c1ccc2nc(-c3ccccc3)c(-c3ccccc3)nc2c1 | . | . | . | . | . | .
CCOCC(=O)Nc1nc2ccc(OCC)cc2s1 | . | .[12.7 µM] | . | . | . | .
Cc1cc(CC(C)C)n(-c2nc3ccccc3c(=O)n2OCC(N)=O)n1 | . | . | . | 21µM | . | .[11.4 µM]
CCCNC(=O)C1(C)CCN(CCC(=O)c2ccc(Br)cc2)C1 (centres undefined) | / | / | / | 11µM | . | /
Cc1n(-c2ccccc2)c2ccc(Cl)cc2[n+]1CCO | . | 8.9µM | . | . | . | ?
O=c1[nH]c(=S)[nH]cc1S(=O)(=O)c1cccc(Cl)c1 | . | 40µM | . | . | -57 | .
COc1ccccc1NS(=O)(=O)c1cc(NC(=O)c2cnccn2)ccc1N1CCOCC1 | . | / | . | . | . | .
COc1cccc(N2CCN(C(=O)CCc3c(C)nc4c(c3C)c(=O)n(C)c(=O)n4C)CC2)c1 | . | . | . | / | / | .
CCN(C(=O)COC(=O)c1c(NC(C)=O)sc(C)c1C)c1c(N)n(Cc2ccccc2)c(=O)[nH]c1=O | . | / | / | . | . | .
O=[N+]([O-])c1cccc(OCc2cn3cccnc3n2)c1 | ? | . | . | 26.7µM | . | .[11.4 µM]
COc1ccc(N2CCN(c3nc(Cl)nc(Nc4ccc(F)cc4)n3)CC2)cc1 | . | 10µM | ? | . | . | .
Cc1sc(NC(=S)NC(=O)c2ccco2)c(C#N)c1C | . | 35.5µM | . | ? | . | .
CCN1/C(=C2\OC(=S)N(C)C2=O)C=Cc2ccccc21 | . | . | / | . | . | .
CCn1nc(-c2ccccc2)c(-c2ccccc2)c(C(=O)OCCOC)c1=O | . | . | . | / | / | .
Cc1ccc(-c2nc3ccc(Cl)cn3c2Nc2ccccc2)o1 | . | / | / | / | / | .
CCOc1ccccc1NC(=O)COc1coc(CN2CCc3ccccc3C2)cc1=O | . | .[0.501 µM] | ? | . | . | .
N#C/C(=C\c1cccc([N+](=O)[O-])c1)C(=O)NCc1cccnc1 | . | . | . | . | . | .
